# Compound activity (PubChem)
# Jurkat NFkB inh – inhibitors of the PMA/ionomycin-induced NF-kB reporter in Jurkat cells; PMA/ionomycin-induced NF-kB luciferase reporter, luminescence; inhibition, % at 4 µM; 0.53% of 330,000 active; AID 435003; in the data active = inhibition above about 50%
# aSyn 5UTR inh – 5' untranslated region of α-synuclein, MLPCN primary screen; alpha-synuclein 5'UTR reporter, inhibitor activity; inhibition, % (tested at 7.5 µM); 0.82% of 300,000 active; AID 1813; in the data active = inhibition above about 60%;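 note: H4 neuroglioblastoma cells stably carrying SNCA 5'UTR luciferase fusion; 0% = DMSO wells and 100% = positive control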
# Shn3 inh set2 – reduces Shn3 3'UTR luciferase signal in osteoblasts | Clone20 osteoblast Shn3 3'UTR firefly luciferase, 24 h | inhibition, % at 12.5 µM | 0.52% of 360,000 active;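 active = mean inhibition of at least 75% with every replicate also reaching 75%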;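 note: 0% = median of neutral control wells and 100% = pilot-screen positive control compound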
# 697 NFkB inh – inhibitors of the PMA/ionomycin-induced NF-kB reporter in 697 B cells. inhibition, % at 4 µM. AID 435022. 0.33% of 330,000 active. 697 B-cell NF-kB luciferase reporter, 16 h; in the data active = inhibition above about 35%
# Gli-Sufu block – antagonists of Gli-Sufu signaling; Sufu-KO-LIGHT fibroblasts, Gli luciferase reporter luminescence; inhibition, % at 5 µM; 0.74% of 340,000 active; AID 588413;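 active = inhibition above about 55%, limit read from the data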;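 note: 0% = DMSO-treated cells and 100% = wells with medium but no cells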
# TAG inh – triacylglycerol accumulation inhibition; H9c2 cells, Nile Red lipid (TAG) fluorescence; cells loaded with 200 µM oleic acid; inhibition, % at 12.5 µM; 0.66% of 230,000 active; AID 651582;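 active = pattern-corrected inhibition of lipid staining of at least 50% with the nuclear-stain viability signal not falling by more than 50%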;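 note: 0% = DMSO wells and 100% = triacsin C control wells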
# TAG conf – triacylglycerol accumulation inhibition, confirmation; shares compounds with TAG inh; 71% of 990 active; AID 651629; H9c2 lipid accumulation, Nile Red fluorescence; cells loaded with 200 µM oleic acid; inhibition, % at 12.5 µM;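 active = mean inhibition across replicates of 40% or more; inactive = mean inhibition below 40%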;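 note: plate controls were DMSO only wells for no effect and Triacsin C treated wells for full effect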
# An asterisk follows results filed as active; nt = not tested or not shown. An excerpt weighted towards active compounds, which were near 2.3% of everything screened.
SMILES,Jurkat NFkB inh,aSyn 5UTR inh,Shn3 inh set2,697 NFkB inh,Gli-Sufu block,TAG inh,TAG conf
Cc1ccccc1NS(=O)(=O)c1cc(C(=O)Nc2ccccc2-c2ccccc2)ccc1Cl,-30,8,20,-19,22,nt,nt
CCOC(=O)N=Nc1c(O)n(CC(=O)OC)c2ccccc12,10,3,-15,13,-15,4,nt
Cc1ccc(NS(=O)(=O)c2ccc(C(=O)NCc3ccccn3)cc2)cc1,-5,-2,2,6,5,-7,nt
COC(=O)[C@@H](C)NC(=O)c1ccc2oc(CCc3ccccc3)nc2c1,-68,-169,-64,-60,-30,nt,nt
C(=NN=Cc1c[nH]c2ccccc12)c1c[nH]c2ccccc12,nt,nt,-38,nt,nt,5,nt
CC(C)(C)CN1CCNC(=O)C1CC(=O)N1CCOc2ccccc2C1 (stereo not drawn),7,3,-6,7,-1,-3,nt
CCOC(=O)Nc1ccc2c(c1)C(=NNC(=S)NC)c1ccccc1-2,nt,nt,54,nt,nt,58*,70*
Cc1ccccc1CNC(=O)CCCC(=O)n1nc(C)c2ccccc21,4,9,-17,-15,-6,nt,nt
COc1ccc(NC(=O)C2(C)Cc3c(-c4cccc(C(N)=O)c4)ccnc3O2)cn1 (stereo not drawn),nt,nt,-7,nt,nt,50*,55*
COc1ccc(-c2cc3nc(-c4ccccc4)cc(N4CCN(C(=O)c5ccoc5)CC4)n3n2)cc1,nt,nt,0,nt,nt,39,nt
O=C(c1ccoc1)N1CCN(c2cc(-c3ccncc3)nc3cc(-c4cccc(Cl)c4)nn23)CC1,nt,nt,3,nt,nt,63*,49*
CC(C)NS(=O)(=O)c1ccc(CCC(=O)Nc2cc(Cl)ccc2Oc2ccccc2)cc1,-1,25,83,-21,6,52*,34
Cc1cc2nc(-c3ccc(SCC(=O)NC(C)C)nc3)[nH]c2cc1C,-70,-134,nt,-44,nt,nt,nt
CCCc1[nH]n(-c2ccc([N+](=O)[O-])cc2)c(=O)c1C=NCCc1c[nH]c2ccccc12,4,21,10,-7,2,63*,65*
CCCCc1nnc(NC(=O)CSCc2cc(=O)n3c(C)csc3n2)s1,2,18,-14,14,-3,nt,nt
O=C(NCCCN1CCCC1=O)c1cccs1,-17,3,2,19,10,nt,nt
CC1(CO)COC(c2ccccc2)=N1 (stereo not drawn),2,17,-11,2,6,16,nt
CC1(C)Cc2cccc(OCC(=O)OCC(=O)NCc3ccc(F)cc3)c2O1,6,22,-16,9,-2,-5,nt
Cc1cc(NC(=O)c2cccs2)n(-c2nc3ccccc3[nH]2)n1,2,-3,13,-5,nt,49,nt
CCN(CC)CCNc1nc2cc(OC)c(OC)cc2c2nc(-c3ccccc3)nn12,-72,-73,39,17,1,64*,46*
COc1cccc(Nc2nnc(SCc3cc([N+](=O)[O-])cc4c3OCOC4)s2)c1,5,21,26,23,9,53*,42*
CC(C)CC(=O)Nc1ccc(C(=O)NN2C(=O)c3ccccc3C2=O)cc1,7,12,6,-4,-13,-11,nt
CC(C)C[C@H]1CNC(=S)N1CC1CCCN1C[C@H](CC(C)C)N1C[C@H](CC(C)C)N(CC2CCCCCC2)C1=S (stereo partly drawn),nt,nt,79,nt,4,62*,55*
CCNC(=O)c1cccc(NC(=O)c2cc(C3CC3)nc3c2cnn3C(C)C)c1,-2,nt,-6,26,3,13,nt
CN(C)CCCn1c(SCC(=O)Nc2nc(-c3cccc(Br)c3)cs2)nc2ccccc2c1=O,8,-33,-53,-5,15,79*,67*
SMILES,Jurkat NFkB inh,aSyn 5UTR inh,Shn3 inh set2,697 NFkB inh,Gli-Sufu block,TAG inh,TAG conf
Brc1ccc(-c2csc(NNC3=NCCCCC3)n2)cc1,3,-10,-14,-13,7,130*,129*
NC(Cc1ccc(C(F)(F)F)cc1)c1csc(Nc2ccc(C(=O)NCCCO)cn2)n1 (stereo not drawn),nt,nt,-9,nt,nt,57*,38
CCC(C)NC(=O)Cn1ccc2cc(S(=O)(=O)N3CCCCCC3)ccc21 (stereo not drawn),-3,16,20,-10,-2,nt,nt
Cc1cccc(CNC(=O)c2ccccc2NC(=O)C2=CSCCO2)c1,-1,9,-3,-8,42,nt,nt
O=C(NCCC1CCCCN1S(=O)(=O)c1ccccc1)C(=O)NCc1ccncc1 (stereo not drawn),-10,30,-4,34,45,5,nt
O=C(Nc1cccc(NS(=O)(=O)c2ccc(S(=O)(=O)NC3CC3)cc2)c1)c1ccccn1,-32,0,6,-25,8,56*,25
O=C(NCCOc1ccccc1F)c1ccc2c(=O)n3c(nc2c1)CCC3,-95,nt,-50,-95,-59,11,nt
Cc1csc(=O)n1CC(=O)OCC(=O)NNC(=O)c1ccc([N+](=O)[O-])cc1,0,-4,2,-7,-9,-3,nt
CCCOc1c(OC)cccc1C1CC(=O)Nc2cc(OC)c(OC)c(OC)c21 (stereo not drawn),-10,13,0,18,14,25,nt
Cc1cc(C)nc(NC(=NCCc2c[nH]c3ccccc23)NC(=O)Nc2ccc(Cl)c(Cl)c2)n1,-3,-15,25,20,20,67*,70*
CCOc1ccc(C2=Nc3ccccc3C(c3ccc(N4CCOCC4)cc3)=NN2)cc1,-22,-95,-37,-28,-116,73*,53*
O=C(NC1CCCCCCC1)c1cccnc1,-6,-39,-30,0,-15,nt,nt
COc1ccccc1-c1cc(C(F)(F)F)nc(S(=O)(=O)CCCC(=O)NC(C)C)n1,32,-46,33,-128,2,66*,90*
CCOc1c(Cl)cc(/C=C/C(=O)N(CC)CC(=O)NCc2cccs2)cc1OC,3,25,4,1,-6,59*,43*
CC(=O)Nc1nccc(-c2cc(-c3ccccc3)no2)n1,-60,-180,nt,-37,-51,nt,nt
CC(C)=CCNc1ncnc2c1c(C#N)cn2C1OC(CO)C(O)C1O (stereo not drawn),nt,nt,-6,nt,22,58*,46*
O=C(/C=C/c1ccco1)Nc1cccc(S(=O)(=O)N2CCOCC2)c1,-13,-16,-8,-2,13,nt,nt
COc1ccc(-c2cc(CCCC(=O)NCCc3ccc(OC)cc3OC)no2)cc1,5,0,41,16,-4,nt,nt
COc1cc(NC(=O)c2ccco2)c(OC)cc1NC(=O)CCC(=O)Nc1cccc(C)c1C,7,nt,23,12,3,56*,52*
